Of roughly 21,000 targets only a part is listed; those with the largest changes were picked by preference.
Compound: Cc1cc(ccc1-c1ccccc1)C(=O)N1CCCN(CC1)C(=O)CCl [compound 10]
Assay: probe-labelled cysteine peptide fold change vs DMSO (competition) (log2 fold change); higher = less target engagement (more negative = stronger competition)
Conditions: THP-1, incubation time: 4 h
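Note: competitive profiling in live THP-1 cells: cysteine peptides tagged with an iodoacetamide desthiobiotin (IA-DTB) probe, intensity after compound treatment relative to DMSO-treated cells.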

Chain of UniProt O75592 (O75592 whole entry, looked up): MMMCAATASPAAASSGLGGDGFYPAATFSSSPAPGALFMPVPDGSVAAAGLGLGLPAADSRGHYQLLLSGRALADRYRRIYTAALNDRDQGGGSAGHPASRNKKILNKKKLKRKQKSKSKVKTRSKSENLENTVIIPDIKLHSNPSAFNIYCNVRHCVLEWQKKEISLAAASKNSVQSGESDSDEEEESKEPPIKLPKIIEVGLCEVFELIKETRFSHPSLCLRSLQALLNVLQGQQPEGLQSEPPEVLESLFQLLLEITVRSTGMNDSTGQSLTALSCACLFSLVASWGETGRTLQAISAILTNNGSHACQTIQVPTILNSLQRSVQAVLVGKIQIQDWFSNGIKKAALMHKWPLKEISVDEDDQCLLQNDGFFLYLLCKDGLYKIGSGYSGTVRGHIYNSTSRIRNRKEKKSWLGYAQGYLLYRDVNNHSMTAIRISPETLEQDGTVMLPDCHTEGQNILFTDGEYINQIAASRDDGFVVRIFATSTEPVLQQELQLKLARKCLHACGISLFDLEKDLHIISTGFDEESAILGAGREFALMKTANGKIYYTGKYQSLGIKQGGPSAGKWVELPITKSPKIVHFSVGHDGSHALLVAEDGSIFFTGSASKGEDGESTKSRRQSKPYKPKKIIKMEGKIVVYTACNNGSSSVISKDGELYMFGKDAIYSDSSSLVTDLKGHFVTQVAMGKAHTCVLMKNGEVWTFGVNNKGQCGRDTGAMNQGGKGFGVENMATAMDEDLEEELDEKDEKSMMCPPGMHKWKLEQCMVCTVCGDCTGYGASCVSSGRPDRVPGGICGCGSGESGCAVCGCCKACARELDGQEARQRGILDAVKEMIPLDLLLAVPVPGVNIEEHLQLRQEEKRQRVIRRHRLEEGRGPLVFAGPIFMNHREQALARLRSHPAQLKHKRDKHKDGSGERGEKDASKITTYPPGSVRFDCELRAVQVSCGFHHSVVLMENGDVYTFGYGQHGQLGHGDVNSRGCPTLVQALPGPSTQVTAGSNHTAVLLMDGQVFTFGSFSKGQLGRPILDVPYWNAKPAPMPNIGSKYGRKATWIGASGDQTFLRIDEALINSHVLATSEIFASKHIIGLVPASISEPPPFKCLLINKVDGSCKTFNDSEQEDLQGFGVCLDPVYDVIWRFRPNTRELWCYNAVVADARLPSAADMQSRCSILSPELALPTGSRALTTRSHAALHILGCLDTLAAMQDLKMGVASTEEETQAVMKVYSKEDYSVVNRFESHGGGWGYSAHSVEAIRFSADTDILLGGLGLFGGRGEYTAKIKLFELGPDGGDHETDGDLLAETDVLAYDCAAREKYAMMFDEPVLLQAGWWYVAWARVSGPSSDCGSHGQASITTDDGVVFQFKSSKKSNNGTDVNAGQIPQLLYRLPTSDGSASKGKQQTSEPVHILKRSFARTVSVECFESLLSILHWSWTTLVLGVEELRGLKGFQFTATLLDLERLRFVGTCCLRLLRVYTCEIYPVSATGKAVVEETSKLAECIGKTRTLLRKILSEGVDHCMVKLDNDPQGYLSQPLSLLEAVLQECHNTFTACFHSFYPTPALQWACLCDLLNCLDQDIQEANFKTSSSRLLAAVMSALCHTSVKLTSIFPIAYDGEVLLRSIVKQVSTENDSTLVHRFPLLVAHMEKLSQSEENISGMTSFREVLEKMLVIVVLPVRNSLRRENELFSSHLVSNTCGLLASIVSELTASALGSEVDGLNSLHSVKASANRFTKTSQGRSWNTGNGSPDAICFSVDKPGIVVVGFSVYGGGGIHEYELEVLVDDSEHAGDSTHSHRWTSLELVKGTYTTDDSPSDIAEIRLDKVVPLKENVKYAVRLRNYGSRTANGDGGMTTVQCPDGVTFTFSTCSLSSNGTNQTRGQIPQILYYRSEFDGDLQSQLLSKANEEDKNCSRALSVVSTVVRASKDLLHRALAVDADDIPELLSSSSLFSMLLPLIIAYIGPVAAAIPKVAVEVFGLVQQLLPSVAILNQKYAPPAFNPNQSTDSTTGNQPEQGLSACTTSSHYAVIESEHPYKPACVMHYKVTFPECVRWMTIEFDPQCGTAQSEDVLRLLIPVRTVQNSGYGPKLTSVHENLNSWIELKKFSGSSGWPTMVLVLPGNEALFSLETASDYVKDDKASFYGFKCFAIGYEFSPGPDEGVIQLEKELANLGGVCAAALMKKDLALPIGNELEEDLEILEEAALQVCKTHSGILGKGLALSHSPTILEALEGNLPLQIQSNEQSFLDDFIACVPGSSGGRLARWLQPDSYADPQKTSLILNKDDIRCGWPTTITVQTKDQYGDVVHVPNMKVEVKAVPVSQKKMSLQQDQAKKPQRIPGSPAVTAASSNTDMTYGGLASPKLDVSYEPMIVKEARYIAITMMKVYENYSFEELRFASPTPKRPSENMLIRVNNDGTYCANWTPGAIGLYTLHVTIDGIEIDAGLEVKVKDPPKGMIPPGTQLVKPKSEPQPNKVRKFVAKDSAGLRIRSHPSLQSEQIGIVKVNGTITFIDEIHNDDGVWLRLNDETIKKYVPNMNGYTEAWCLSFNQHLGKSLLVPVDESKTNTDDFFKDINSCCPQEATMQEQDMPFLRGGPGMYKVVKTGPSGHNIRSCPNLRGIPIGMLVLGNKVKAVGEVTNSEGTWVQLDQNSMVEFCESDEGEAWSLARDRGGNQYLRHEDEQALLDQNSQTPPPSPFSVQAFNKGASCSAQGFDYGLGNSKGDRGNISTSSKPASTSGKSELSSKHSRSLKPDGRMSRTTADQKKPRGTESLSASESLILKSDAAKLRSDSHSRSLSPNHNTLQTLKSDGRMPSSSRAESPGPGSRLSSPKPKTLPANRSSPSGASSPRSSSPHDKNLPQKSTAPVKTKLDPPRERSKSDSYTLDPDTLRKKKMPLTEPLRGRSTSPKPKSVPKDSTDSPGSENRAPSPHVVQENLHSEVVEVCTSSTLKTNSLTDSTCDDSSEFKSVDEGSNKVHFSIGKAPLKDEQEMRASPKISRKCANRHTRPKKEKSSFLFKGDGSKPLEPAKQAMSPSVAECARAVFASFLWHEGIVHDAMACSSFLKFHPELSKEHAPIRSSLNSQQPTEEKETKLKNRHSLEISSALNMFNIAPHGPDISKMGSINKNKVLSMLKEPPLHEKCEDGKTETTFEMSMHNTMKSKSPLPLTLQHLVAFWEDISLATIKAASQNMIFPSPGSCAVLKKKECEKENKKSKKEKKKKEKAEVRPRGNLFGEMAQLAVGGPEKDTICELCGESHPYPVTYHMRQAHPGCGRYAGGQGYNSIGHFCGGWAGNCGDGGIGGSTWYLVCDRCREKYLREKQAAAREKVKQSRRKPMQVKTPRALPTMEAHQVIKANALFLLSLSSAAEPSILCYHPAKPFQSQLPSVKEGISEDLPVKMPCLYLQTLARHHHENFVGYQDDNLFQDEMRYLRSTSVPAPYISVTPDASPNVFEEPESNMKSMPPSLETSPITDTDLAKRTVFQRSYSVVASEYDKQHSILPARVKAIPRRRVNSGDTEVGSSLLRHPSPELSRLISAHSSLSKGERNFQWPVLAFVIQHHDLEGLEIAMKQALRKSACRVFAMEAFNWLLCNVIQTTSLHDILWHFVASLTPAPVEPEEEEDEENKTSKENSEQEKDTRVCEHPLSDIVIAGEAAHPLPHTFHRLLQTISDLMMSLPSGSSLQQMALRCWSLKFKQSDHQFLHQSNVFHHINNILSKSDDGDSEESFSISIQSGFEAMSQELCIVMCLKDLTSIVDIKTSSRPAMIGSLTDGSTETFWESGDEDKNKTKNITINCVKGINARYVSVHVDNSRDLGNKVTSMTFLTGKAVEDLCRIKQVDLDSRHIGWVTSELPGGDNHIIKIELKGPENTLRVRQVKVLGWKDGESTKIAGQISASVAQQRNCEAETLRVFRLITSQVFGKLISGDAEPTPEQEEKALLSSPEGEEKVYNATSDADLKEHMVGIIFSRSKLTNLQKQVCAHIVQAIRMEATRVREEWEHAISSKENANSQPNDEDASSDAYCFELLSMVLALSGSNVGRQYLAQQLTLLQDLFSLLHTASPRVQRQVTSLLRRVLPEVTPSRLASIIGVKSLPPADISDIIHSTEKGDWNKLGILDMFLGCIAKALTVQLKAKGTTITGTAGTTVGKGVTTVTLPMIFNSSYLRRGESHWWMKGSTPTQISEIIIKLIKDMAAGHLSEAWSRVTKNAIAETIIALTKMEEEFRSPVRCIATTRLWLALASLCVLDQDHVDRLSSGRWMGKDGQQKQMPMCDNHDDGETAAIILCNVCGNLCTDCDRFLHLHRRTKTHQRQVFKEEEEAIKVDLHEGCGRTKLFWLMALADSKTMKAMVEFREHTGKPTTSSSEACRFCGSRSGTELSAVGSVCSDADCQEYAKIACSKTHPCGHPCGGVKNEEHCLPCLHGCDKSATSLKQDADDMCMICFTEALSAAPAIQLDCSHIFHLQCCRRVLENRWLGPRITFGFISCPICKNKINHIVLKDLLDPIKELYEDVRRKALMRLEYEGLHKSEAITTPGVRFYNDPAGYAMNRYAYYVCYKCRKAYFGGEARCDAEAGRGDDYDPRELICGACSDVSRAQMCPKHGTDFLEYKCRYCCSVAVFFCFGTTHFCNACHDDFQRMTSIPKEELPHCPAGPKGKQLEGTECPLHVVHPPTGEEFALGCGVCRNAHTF
Chain of UniProt P45983 (P45983 whole entry, looked up): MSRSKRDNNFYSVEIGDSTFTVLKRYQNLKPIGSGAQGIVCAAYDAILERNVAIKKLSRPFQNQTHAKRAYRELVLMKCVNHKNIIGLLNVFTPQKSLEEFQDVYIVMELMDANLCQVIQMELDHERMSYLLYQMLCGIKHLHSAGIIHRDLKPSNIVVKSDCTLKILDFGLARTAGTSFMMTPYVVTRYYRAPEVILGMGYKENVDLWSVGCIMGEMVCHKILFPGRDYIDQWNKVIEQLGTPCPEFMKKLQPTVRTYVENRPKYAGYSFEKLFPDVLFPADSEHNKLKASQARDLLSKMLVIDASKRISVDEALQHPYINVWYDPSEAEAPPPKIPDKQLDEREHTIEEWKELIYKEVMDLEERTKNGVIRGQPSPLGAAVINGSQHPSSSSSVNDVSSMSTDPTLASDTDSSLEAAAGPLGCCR

Row | Target | probe-labelled cysteine peptide fold change (10 µM) | probe-labelled cysteine peptide fold change (50 µM)
1 | MAPK8_P45983_163_SDCTLK (UniProt P45983) | -0.283 | -1.24
2 | MRPL42_Q9Y6G3_45_STYSPLPDDYNCNVELALTSDGR (UniProt Q9Y6G3) | 0.0794 | -0.1
3 | MCM2_P49736_661_FDILCVVR (UniProt P49736) | 0.242 | 0.398
4 | MYCBP2_O75592_4318_QVFKEEEEAIKVDLHEGCGR (UniProt O75592) | -0.166 | -0.439
5 | MOB4_Q9Y3A3_134_HTLDGAACLLNSNK (UniProt Q9Y3A3) | -1.14 | -3.77
6 | MAP4K1_Q92918_335_SSSLGIPDADCCR (UniProt Q92918) | -0.294 | -1.09
7 | MCEE_Q96PE7_166_DCGGVLVELEQA (UniProt Q96PE7) | -0.0643 | 0.17
8 | MORC3_Q14149_15_LSALCPK (UniProt Q14149) | -0.27 | -1.37
9 | MAGT1_Q9H0U3_87_QCVVCK (UniProt Q9H0U3) | -0.137 | 0.464
10 | MAP4K1_Q92918_334+335_SSSLGIPDADCCR (UniProt Q92918) | -0.26 | -1.18
11 | MBD2_Q9UBB5_111_GRPPSGGSGLGGDGGGCGGGGSGGGGAPR (UniProt Q9UBB5) | -0.142 | -1.1
12 | MTR_Q99707_798_NIVGVVLGCNNFR (UniProt Q99707) | 0.00546 | -0.26
13 | MMS19_Q96T76_331_REVFQTASERVEAEGLAALHSLTACLSR (UniProt Q96T76) | -0.452 | 0.0397
14 | MCTS1_Q9ULC4_144_QHALCVGVMK (UniProt Q9ULC4) | 0.104 | -0.154

From the supplement of paper PMC12067093, “Discovery and optimisation of a covalent ligand for TRIM25 and its application to targeted protein ubiquitination” (Chemical Science, 2025)
